Compounds without any hit were thinned out: in the full panel of roughly 79,000, 15% have a hit. The source made the active and inactive calls. Cut-off read from the data, not from the text of the source: active = growth inhibition above about 70%; inactive = the rest.
How the values were obtained:
[1] = NCI Yeast Anticancer Drug Screen. Data for the wt1 strain (AID 149);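 note: 0% = growth of vehicle-treated wt1 cultures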; settings: S. cerevisiae wt1 strain (SPY 50644) growth inhibition, active compounds read high
Summary of the method: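 wt1 yeast, compound-treated; % growth inhibition vs vehicle control.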

[2] = NCI Yeast Anticancer Drug Screen. Data for the mgt1 strain (AID 153); settings: S. cerevisiae mgt1 mutant growth inhibition, active compounds read high
Summary of the method: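 mgt1 strain exposed; growth vs vehicle control recorded as inhibition.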

[3] = NCI Yeast Anticancer Drug Screen. Data for the rad50 strain (AID 155);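 note: 0% = growth of vehicle-only cultures of the same strain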; settings: S. cerevisiae rad50 strain growth inhibition, active compounds read high
Summary of the method: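 Genetically altered yeast (DNA repair pathway); compound treatment; growth inhibition vs vehicle ctrl.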

[4] = NCI Yeast Anticancer Drug Screen. Data for the mec2-1 strain (AID 157); settings: S. cerevisiae mec2-1 strain, active compounds read high
Summary of the method: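 Vehicle-treated cultures served as reference for growth inhibition of compound-exposed mec2-1 yeast.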

[5] = NCI Yeast Anticancer Drug Screen. Data for the rad14 strain (AID 159);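 note: 0% = growth of vehicle-treated control cultures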; settings: S. cerevisiae rad14 strain growth inhibition, active compounds read high
Summary of the method: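 Test compounds were applied to a repair-deficient yeast strain. Its growth was then compared with that of cultures given vehicle alone, and inhibition was expressed relative to those controls.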

[6] = NCI Yeast Anticancer Drug Screen. Data for the sgs1 mgt1 strain (AID 161);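 note: 0% = growth of cultures given vehicle only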; settings: S. cerevisiae sgs1 mgt1 strain, active compounds read high
Summary of the method: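 Genetically altered yeast, compound exposure, growth inhibition relative to vehicle.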

[7] = NCI Yeast Anticancer Drug Screen. Data for the CLN2oe strain (AID 163);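 note: 0% = growth of vehicle-only control cultures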; settings: S. cerevisiae CLN2oe strain, active compounds read high
Summary of the method: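 Inhibition relative to vehicle-treated yeast is reported. Cells: strain with genetic alteration in cell-cycle control, grown with compound.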

[8] = NCI Yeast Anticancer Drug Screen. Data for the cln2 rad14 strain (AID 165);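 note: 0% = growth equal to vehicle treated cultures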; settings: S. cerevisiae cln2 rad14 strain, active compounds read high
Summary of the method: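 Each compound was tested on cln2 rad14 yeast. Inhibition of growth was calculated against vehicle-exposed controls.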

[9] = NCI Yeast Anticancer Drug Screen. Data for the bub3 strain (AID 167); settings: S. cerevisiae bub3 mutant strain, active compounds read high
Summary of the method: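 Yeast carrying a defined mutation is treated with each compound, and growth is compared with that of vehicle-exposed cells to give inhibition.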

[10] = NCI Yeast Anticancer Drug Screen. Data for the wt2 strain (AID 169);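 note: 0% = growth of vehicle-treated yeast cultures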; settings: S. cerevisiae wt2 strain growth inhibition, active compounds read high
Summary of the method: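 Inhibition of yeast growth was determined after compound treatment, normalised to controls receiving only vehicle.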

[11] = NCI Yeast Anticancer Drug Screen. Data for the mlh1 strain (AID 171);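 note: 0% = growth of vehicle-treated control cultures of the same strain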; settings: S. cerevisiae mlh1 strain growth inhibition, active compounds read high
Summary of the method: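 Vehicle-normalised growth inhibition of a repair- or checkpoint-altered yeast strain following compound treatment.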

[12] = NCI Yeast Anticancer Drug Screen. Data for the sgs1 strain (AID 173);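 note: 0% = growth of vehicle-only control cultures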; settings: S. cerevisiae sgs1 mutant, active compounds read high
Summary of the method: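 Screen format: yeast with repair or checkpoint alterations, compound exposure, growth read relative to vehicle.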

[13] = NCI Yeast Anticancer Drug Screen. Data for the mlh1 rad18 strain (AID 175); settings: S. cerevisiae mlh1 rad18 strain growth inhibition, active compounds read high
Summary of the method: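 Vehicle-treated cultures served as the reference for growth inhibition in a yeast strain carrying DNA damage repair alterations exposed to each compound.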

[14] = NCI Yeast Anticancer Drug Screen. Data for the rad18 strain (AID 177); settings: S. cerevisiae rad18 mutant growth inhibition, active compounds read high
Summary of the method: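 Test articles were incubated with altered yeast defective in DNA damage repair. Results are given as inhibition of growth versus vehicle.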

[15] = NCI Yeast Anticancer Drug Screen. Data for the rad52 strain (AID 147);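 note: 0% = growth of vehicle-treated control cultures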; settings: S. cerevisiae rad52 mutant growth inhibition, active compounds read high
Summary of the method: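 Vehicle-treated cultures served as the reference for growth inhibition of compound-exposed yeast bearing a DNA repair mutation.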

[16] = NCI Yeast Anticancer Drug Screen. Data for the rad50EPP+ strain (AID 151);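 note: 0% = growth of vehicle-treated control cultures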; settings: S. cerevisiae rad50 mutant strain, active compounds read high
Summary of the method: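 In this screen, rad50EPP+ yeast were exposed to compounds. Growth inhibition was scored against vehicle-treated controls.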

[17] = at 5.0 µM (retest, dose inferred, filed as 0.5)
[18] = at 50.0 µM (retest, dose inferred, filed as 5.0)

Measured: growth inhibition

OC1(c2ccccc2)CCCc2ccc(Cl)cc21 (stereo unspecified)
active: [1]; at 100.0 µM 98% | [2]; at 100.0 µM 99% | [3]; at 100.0 µM 99% | [4]; at 100.0 µM 99% | [5]; at 100.0 µM 99% | [7]; at 100.0 µM 99% | [9]; at 100.0 µM 98% | [10]; at 100.0 µM 99% | [11]; at 100.0 µM 99% | [12]; at 100.0 µM 99% | [14]; at 100.0 µM 99%
inactive: [1]; at 1.2 µM -1% | [1]; at 3.7 µM -2% | [1]; at 11.0 µM -8% | [1]; at 33.0 µM -4% | [2]; at 1.2 µM -10% | [2]; at 3.7 µM -15% | [2]; at 11.0 µM -2% | [2]; at 33.0 µM 5% | [3]; at 1.2 µM -3% | [3]; at 3.7 µM 1% | [3]; [17] 10% | [3]; at 11.0 µM -2% | [3]; at 33.0 µM 50% | [3]; [18] 28% | [3]; at 50.0 µM 57.2% | [4]; at 1.2 µM 2% | [4]; at 3.7 µM 5% | [4]; [17] 1% | [4]; at 11.0 µM 0% | [4]; at 33.0 µM 31% | [4]; [18] 11% | [4]; at 50.0 µM 50.2% | [5]; at 1.2 µM 1% | [5]; at 3.7 µM -1% | [5]; at 11.0 µM -1% | [5]; at 33.0 µM 17% | [6]; [17] -3% | [6]; [18] 4% | [6]; at 50.0 µM 56.2% | [7]; at 1.2 µM 1% | [7]; at 3.7 µM 0% | [7]; at 11.0 µM -17% | [7]; at 33.0 µM 20% | [8]; [17] 3% | [8]; [18] 13% | [8]; at 50.0 µM 11.1% | [9]; at 1.2 µM -2% | [9]; at 3.7 µM -10% | [9]; [17] -3% | [9]; at 11.0 µM -14% | [9]; at 33.0 µM -17% | [9]; [18] -13% | [9]; at 50.0 µM -16.4% | [10]; at 1.2 µM 0% | [10]; at 3.7 µM -2% | [10]; at 11.0 µM -7% | [10]; at 33.0 µM 7% | [11]; at 1.2 µM 1% | [11]; at 3.7 µM 3% | [11]; at 11.0 µM 0% | [11]; at 33.0 µM 30% | [12]; at 1.2 µM 0% | [12]; at 3.7 µM 0% | [12]; at 11.0 µM 0% | [12]; at 33.0 µM 33% | [13]; [17] 0% | [13]; [18] 39% | [13]; at 50.0 µM 53.8% | [14]; at 1.2 µM 0% | [14]; at 3.7 µM 4% | [14]; at 11.0 µM 3% | [14]; at 33.0 µM 40%

O=C(NCCCNCCN1C(=O)c2cccc3cc([N+](=O)[O-])cc(c23)C1=O)c1cc(-c2ccccc2)nc2ccccc12
inactive: [15]; at 1.2 µM -2% | [15]; at 3.7 µM 2% | [15]; at 11.0 µM 6% | [15]; at 33.0 µM 38% | [16]; at 1.2 µM 0% | [16]; at 3.7 µM 2% | [16]; at 11.0 µM 8% | [16]; at 33.0 µM 19% | [16]; at 100.0 µM 57% | [3]; at 1.2 µM -2% | [3]; at 3.7 µM 2% | [3]; [17] -11% | [3]; at 11.0 µM 8% | [3]; at 33.0 µM 64% | [4]; at 1.2 µM 0% | [4]; at 3.7 µM -1% | [4]; [17] -1% | [4]; at 11.0 µM 0% | [4]; at 33.0 µM 5% | [5]; at 1.2 µM -1% | [5]; at 3.7 µM -1% | [5]; at 11.0 µM 4% | [5]; at 33.0 µM 21% | [6]; [17] -2% | [7]; at 1.2 µM 1% | [7]; at 3.7 µM 3% | [7]; at 11.0 µM -4% | [7]; at 33.0 µM 10% | [8]; [17] 33% | [9]; at 1.2 µM -4% | [9]; at 3.7 µM 0% | [9]; [17] -9% | [9]; at 11.0 µM 2% | [9]; at 33.0 µM 9% | [10]; at 1.2 µM -1% | [10]; at 3.7 µM -1% | [10]; at 11.0 µM -2% | [10]; at 33.0 µM -2% | [11]; at 1.2 µM -3% | [11]; at 3.7 µM 1% | [11]; at 11.0 µM 1% | [11]; at 33.0 µM 9% | [13]; [17] -1% | [14]; at 1.2 µM -3% | [14]; at 3.7 µM -2% | [14]; at 11.0 µM -1% | [14]; at 33.0 µM 10%
active: [15]; at 100.0 µM 98% | [3]; [18] 98% | [3]; at 50.0 µM 94.3% | [3]; at 100.0 µM 99% | [4]; [18] 86% | [4]; at 50.0 µM 91% | [4]; at 100.0 µM 99% | [5]; at 100.0 µM 99% | [6]; [18] 96% | [6]; at 50.0 µM 93.5% | [7]; at 100.0 µM 98% | [8]; [18] 78% | [8]; at 50.0 µM 93.6% | [9]; [18] 97% | [9]; at 50.0 µM 93.3% | [9]; at 100.0 µM 98% | [10]; at 100.0 µM 99% | [11]; at 100.0 µM 99% | [13]; [18] 97% | [13]; at 50.0 µM 97.6% | [14]; at 100.0 µM 99%

NC1CCCCC1N.Nc1c(N=Nc2ccc(-c3ccc(N=Nc4cc(S(=O)(=O)[O-])c5ccccc5c4N)cc3)cc2)cc(S(=O)(=O)[O-])c2ccccc12.[OH3+].[OH3+].[Pt+4]
inactive: [1]; at 1.2 µM 1% | [1]; at 3.7 µM -43% | [1]; at 11.0 µM 26% | [1]; at 33.0 µM 35% | [16]; at 1.2 µM -7% | [16]; at 3.7 µM 13% | [16]; at 100.0 µM 60% | [2]; at 1.2 µM 1% | [2]; at 3.7 µM 12% | [3]; at 1.2 µM 2% | [3]; at 3.7 µM 1% | [3]; [17] 1% | [3]; at 11.0 µM 28% | [4]; at 1.2 µM 0% | [4]; at 3.7 µM 9% | [4]; at 11.0 µM 66%
active: [1]; at 100.0 µM 92% | [16]; at 11.0 µM 91% | [16]; at 33.0 µM 88% | [2]; at 11.0 µM 90% | [2]; at 33.0 µM 94% | [2]; at 100.0 µM 84% | [3]; at 33.0 µM 89% | [3]; [18] 83% | [3]; at 50.0 µM 86.7% | [3]; at 100.0 µM 70% | [4]; [17] 88% | [4]; at 33.0 µM 92% | [4]; [18] 84% | [4]; at 50.0 µM 80.9%

— PubChem BioAssay (NCI)
